Sampled rows, rich in hits. Any-hit rate of the full collection: about 2%.
TLR9-MyD88 block = inhibitors of human TLR9-MyD88 binding | Q9NR96+Q99836 | CHO BLA complementation TLR9-MyD88, CCF4 FRET ratio | inhibition, % at 4.98 µM | 340,000 compounds, 0.21% hits | AID 504734;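 active means inhibition above the mean over all tested compounds plus 3 SD, cut at about 21% in these data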;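 further: 0% = DMSO only wells and 100% = clavulanate BLA inhibitor control wells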
TLR4 MyD88 comp = inhibitors of human TLR4-MyD88 binding; O00206+Q99836; HeLa CL3-4 TLR4/MyD88 BLA complementation, FRET ratio; inhibition, % at 8.4 µM; 200,000 compounds, 0.18% hits; AID 861; in the data active means inhibition above about 25%;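 further: 0% = vehicle and 100% = reference inhibitor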
ABHD5-PLIN5 inh = blocks binding of human ABHD5 to perilipin-5; 360,000 compounds, 0.78% hits; inhibition, % at 4 µM; Split G. princeps luciferase complementation, luminescence, 4 h; Q00G26+Q8WTS1; AID 602281;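 active means inhibition above the mean inhibition across every tested compound plus 3 SD, cut at about 22% in these data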;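 further: 0% = DMSO only wells and the 100% control is not disclosed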
Target sequence (Q00G26 whole entry, looked up): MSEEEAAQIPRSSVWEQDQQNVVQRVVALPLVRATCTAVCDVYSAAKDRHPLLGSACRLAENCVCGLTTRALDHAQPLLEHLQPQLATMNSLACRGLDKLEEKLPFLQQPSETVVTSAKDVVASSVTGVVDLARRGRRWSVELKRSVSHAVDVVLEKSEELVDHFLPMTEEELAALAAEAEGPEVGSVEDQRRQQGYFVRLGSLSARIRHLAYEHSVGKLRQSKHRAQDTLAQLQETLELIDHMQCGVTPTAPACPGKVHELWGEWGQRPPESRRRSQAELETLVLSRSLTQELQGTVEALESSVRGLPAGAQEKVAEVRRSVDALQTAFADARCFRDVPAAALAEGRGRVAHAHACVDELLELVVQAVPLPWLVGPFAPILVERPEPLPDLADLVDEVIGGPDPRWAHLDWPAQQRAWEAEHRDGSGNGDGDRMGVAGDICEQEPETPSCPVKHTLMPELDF
Target sequence (Q8WTS1 whole entry, looked up): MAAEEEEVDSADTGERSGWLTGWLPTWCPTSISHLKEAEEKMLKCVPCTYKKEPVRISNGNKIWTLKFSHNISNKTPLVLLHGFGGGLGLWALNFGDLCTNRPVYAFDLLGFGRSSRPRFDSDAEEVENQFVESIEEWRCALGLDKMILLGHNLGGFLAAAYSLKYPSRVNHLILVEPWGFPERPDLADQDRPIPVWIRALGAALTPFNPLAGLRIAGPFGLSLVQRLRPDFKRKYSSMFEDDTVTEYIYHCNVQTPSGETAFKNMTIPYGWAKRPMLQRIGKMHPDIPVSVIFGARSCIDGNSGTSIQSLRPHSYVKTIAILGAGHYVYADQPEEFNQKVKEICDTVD
Exocytosis inh = lytic granule exocytosis inhibition | TALL-104 LAMP-1 surface exposure, flow cytometry; cells stimulated with thapsigargin and PMA | inhibition, % at 10 µM | 360,000 compounds, 0.66% hits | AID 651702;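 active means inhibition above about 55%, limit read from the data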
B2AR ag = activates human beta-2 adrenergic receptor causing internalization | P07550 | Am2.2-beta2AR cells, FAP receptor internalization, flow cytometry | response, % (test concentration not listed) | 340,000 compounds, 0.43% hits;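 active means response above a set limit, near 3 SD of response in nonfluorescent compounds, cut at about 42% in these data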
NOD2 RIPK2 PPI = NOD2-RIPK2 protein interaction inhibition. CHO BLA complementation NOD2-RIPK2, CCF4 ratio. inhibition, % at 4.98 µM. 360,000 compounds, 0.38% hits. AID 624267; in the data active means inhibition above about 21%;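 further: 0% = vehicle only and 100% = reference blocker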
ABHD5 PLIN5 conf = ABHD5-PLIN5 interaction inhibition, confirmed | shares compounds with ABHD5-PLIN5 inh | biochemical ABHD5-PLIN5 interaction, luminescence | inhibition, % at 4 µM | 2,200 compounds, 67% hits; in the data active means inhibition above about 23%;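 further: 0% = DMSO vehicle wells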
HNF4 counter = counter-screen for ABHD5-PLIN5 inhibitors: HNF4 split-luciferase | shares compounds with ABHD5-PLIN5 inh | HNF4 dimerization, luminescence, biochemical | inhibition, % at 4 µM | 2,200 compounds, 77% hits;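 active means mean inhibition across replicate wells exceeding the computed hit threshold, cut at about 13% in these data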;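 further: light from luciferase halves that rejoin when HNF4 fusion proteins dimerize; 0% = DMSO only wells and the 100% control is not given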
Numbers without * were called inactive.

Results for CCOC(=O)Nc1nc2ccc(Cn3cccc3)cc2[nH]1 ?
TLR9-MyD88 block: -0.9; ABHD5-PLIN5 inh: -5.8; Exocytosis inh: 3.7; B2AR ag: 32.9; NOD2 RIPK2 PPI: -7.7

Results for O=C(NCc1ccc2c(c1)OCO2)c1ccc(Cl)nc1 ?
TLR9-MyD88 block: 0.7; TLR4 MyD88 comp: 3.7; ABHD5-PLIN5 inh: -0.8; Exocytosis inh: -0.6; B2AR ag: -2.0; NOD2 RIPK2 PPI: 0.9

Results for CC(=O)c1ccc2noc(-c3ccc(C)cc3)c2c1 ?
TLR9-MyD88 block: -5.7; TLR4 MyD88 comp: 0.8; ABHD5-PLIN5 inh: 29.0*; Exocytosis inh: 6.3; B2AR ag: 4.2; NOD2 RIPK2 PPI: -13.9; ABHD5 PLIN5 conf: 13.9; HNF4 counter: 22.0*

What do the screens show for `CCCc1[nH]n(-c2ccc(F)cc2)c(=O)c1C=NCC1CCCO1` (configuration not stated)?
TLR9-MyD88 block: 0.3; TLR4 MyD88 comp: -4.9; ABHD5-PLIN5 inh: 8.6; Exocytosis inh: 3.0; B2AR ag: -7.0; NOD2 RIPK2 PPI: -6.9

What do the screens show for `COc1cc(Nc2c3c(nc4ccccc24)CCC3)cc(OC)c1OC`?
TLR9-MyD88 block: -3.7; ABHD5-PLIN5 inh: 10.3; Exocytosis inh: 15.4; B2AR ag: 16.3; NOD2 RIPK2 PPI: -0.2

How did CC(C)Oc1cc(F)ccc1-c1cc(C(=O)NCCc2ccncc2)[nH]n1 do in these assays?
ABHD5-PLIN5 inh: 0.0; Exocytosis inh: -8.7; NOD2 RIPK2 PPI: 2.8

Results for CC(C)(C)NC(=O)C1(C)CCC(=O)N1CCCn1ccnc1 (configuration not stated) ?
ABHD5-PLIN5 inh: 2.0; Exocytosis inh: -1.5; NOD2 RIPK2 PPI: 3.0

What do the screens show for `Cc1cc(NC(=O)CSc2nnc3ccc(-c4ccccc4)nn23)no1`?
TLR9-MyD88 block: -13.3; ABHD5-PLIN5 inh: 0.2; Exocytosis inh: 3.7; NOD2 RIPK2 PPI: -10.7

What do the screens show for `Cc1cccc(C(=O)Nc2ccc(C(=O)/C=C/c3cccnc3)cc2)c1`?
TLR9-MyD88 block: 6.2; TLR4 MyD88 comp: 13.2; ABHD5-PLIN5 inh: 67.6*; Exocytosis inh: 14.1; B2AR ag: 79.6*; NOD2 RIPK2 PPI: 5.7; ABHD5 PLIN5 conf: 101.5*; HNF4 counter: 102.0*

How did FC(F)(F)c1ccccc1Cc1c(-c2ccco2)nc2ccc(Cl)cn12 do in these assays?
ABHD5-PLIN5 inh: 34.1*; Exocytosis inh: 13.5; NOD2 RIPK2 PPI: -7.6; ABHD5 PLIN5 conf: 45.9*; HNF4 counter: 63.0*

What do the screens show for `O=C(Oc1ccccc1/C=C\C(=O)c1cc2ccccc2o1)c1cccc(F)c1`?
TLR9-MyD88 block: -6.0; TLR4 MyD88 comp: 8.6; ABHD5-PLIN5 inh: 32.4*; Exocytosis inh: 55.4; B2AR ag: 24.5; NOD2 RIPK2 PPI: 5.6; ABHD5 PLIN5 conf: 98.8*; HNF4 counter: 94.6*

What do the screens show for `O=C(CC1S/C(=N/N=C/c2c[nH]c3ccccc23)NC1=O)Nc1ccccc1` (configuration not stated)?
TLR9-MyD88 block: -9.6; TLR4 MyD88 comp: 13.2; ABHD5-PLIN5 inh: 23.2*; Exocytosis inh: -1.7; B2AR ag: 9.1; NOD2 RIPK2 PPI: 0.8; ABHD5 PLIN5 conf: 19.6; HNF4 counter: 11.3

How did N#Cc1ccc(COc2cccnc2[N+](=O)[O-])cc1 do in these assays?
TLR9-MyD88 block: -1.1; ABHD5-PLIN5 inh: -3.9; Exocytosis inh: 1.0; B2AR ag: -1.5; NOD2 RIPK2 PPI: 2.6

What do the screens show for `O=C(Nc1cccc(C(F)(F)F)c1)/C(=C/c1ccco1)NC(=O)c1cccs1`?
TLR9-MyD88 block: 8.9; TLR4 MyD88 comp: 11.4; ABHD5-PLIN5 inh: 30.4*; Exocytosis inh: 2.7; B2AR ag: -1.4; NOD2 RIPK2 PPI: -15.3; ABHD5 PLIN5 conf: 9.7; HNF4 counter: 11.4

What do the screens show for `N#Cc1ccc(/C=C/C(=O)c2ccc3c(c2)OCO3)cc1`?
TLR9-MyD88 block: -2.0; TLR4 MyD88 comp: 15.9; ABHD5-PLIN5 inh: 32.5*; Exocytosis inh: -2.5; B2AR ag: 6.2; NOD2 RIPK2 PPI: -6.7; ABHD5 PLIN5 conf: 88.1*; HNF4 counter: 82.2*

What do the screens show for `CC1=C(C(=O)N(C(C)C)C(C)C)CC(CC(=O)NCc2ccco2)C(=O)N1CCC1=CCCCC1` (configuration not stated)?
ABHD5-PLIN5 inh: 6.4; Exocytosis inh: -3.0; NOD2 RIPK2 PPI: -8.4

What do the screens show for `C=C1C(=O)O[C@H]2C[C@H]1[C@@H](OC(C)=O)C/C(C)=C/CC/C(C)=C\CC[C@]2(C)O`?
TLR9-MyD88 block: -9.0; ABHD5-PLIN5 inh: 70.5*; Exocytosis inh: 5.1; B2AR ag: 16.4; NOD2 RIPK2 PPI: 12.3; ABHD5 PLIN5 conf: 87.7*; HNF4 counter: 63.7*

What do the screens show for `O=S(=O)(c1c(F)cccc1F)N1CCN(Cc2c(O)ccc3ccccc23)CC1`?
TLR9-MyD88 block: 2.3; ABHD5-PLIN5 inh: 26.6*; Exocytosis inh: -2.7; B2AR ag: -6.1; NOD2 RIPK2 PPI: 6.0; ABHD5 PLIN5 conf: 43.1*; HNF4 counter: 77.4*

How did COc1ccc(/C=C2\CCC/C(=C\C=N\N(C)C)C2=O)cc1 do in these assays?
TLR9-MyD88 block: 2.5; TLR4 MyD88 comp: -11.6; ABHD5-PLIN5 inh: 36.3*; Exocytosis inh: 36.6; B2AR ag: 11.6; NOD2 RIPK2 PPI: 11.2; ABHD5 PLIN5 conf: 36.0*; HNF4 counter: 72.2*

Results for O=C(OCC1CCC=CO1)C1CCC=CO1 (configuration not stated) ?
TLR9-MyD88 block: -0.7; ABHD5-PLIN5 inh: -1.4; Exocytosis inh: 2.9; B2AR ag: 0.4; NOD2 RIPK2 PPI: -13.6

Results for C=CCSc1nc2ccccc2n1C(=O)/C=C/c1cc(OC)c(OC)c(OC)c1 ?
TLR9-MyD88 block: 0.8; TLR4 MyD88 comp: -16.0; ABHD5-PLIN5 inh: 42.5*; Exocytosis inh: 8.7; B2AR ag: 85.8*; NOD2 RIPK2 PPI: 2.0; ABHD5 PLIN5 conf: 88.1*; HNF4 counter: 71.7*

How did Cc1ccc(S(=O)(=O)N2C[C@H]3n4c(=O)ccc(=O)n4C[C@H](OC(=O)NCc4ccccc4F)[C@@]3(O)C2)cc1 do in these assays?
TLR9-MyD88 block: -1.1; ABHD5-PLIN5 inh: 25.3*; Exocytosis inh: -2.2; NOD2 RIPK2 PPI: 0.8; ABHD5 PLIN5 conf: 48.7*; HNF4 counter: 42.2*

What do the screens show for `COc1ccc(/C=C2/CCOC2=O)cc1`?
TLR9-MyD88 block: 4.7; TLR4 MyD88 comp: -3.7; ABHD5-PLIN5 inh: 0.0; Exocytosis inh: -2.2; B2AR ag: 0.8; NOD2 RIPK2 PPI: -1.7

What do the screens show for `C=CCn1c(CNC(=O)c2cccs2)nnc1SCC(=O)c1ccc(Br)cc1`?
TLR9-MyD88 block: -6.2; TLR4 MyD88 comp: -14.1; ABHD5-PLIN5 inh: 3.2; Exocytosis inh: -1.0; B2AR ag: -0.8; NOD2 RIPK2 PPI: -1.1
